PubChem BioAssay (EPA / NIEHS)
The source made the active and inactive calls. The calls were made as follows, unless noted: active = hit-call score of the fitted dose curve at least 0.9, where 1 is the maximum; inactive = score below 0.9.

Experiments:
[1] = read-out: Protein phosphatase 2A (PPP2R4), PTPA (gene 5524); experiment: LTEA_HepaRG_PPP2R4: Life Technologies and Expression Analysis (LTEA) Assay for Protein phosphatase 2A (PPP2R4) using HepaRG (AID 2283522); conditions: mRNA level, 48 h; actives raise or lower the signal
Procedure, shortened: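 Using HepaRG cultures maintained in 0.5% DMSO, chemicals are tested 48 h at up to 100 uM in duplicate. Induction or suppression of PPP2R4 mRNA, measured by qRT-PCR, is fitted bidirectionally against the vehicle baseline.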

[2] = read-out: Phosphatase and tensin (PTEN), PTEN (gene 5728); experiment: LTEA_HepaRG_PTEN: Life Technologies and Expression Analysis (LTEA) Assay for Phosphatase and tensin (PTEN) using HepaRG (AID 2283523); conditions: mRNA level, 48 h; actives raise or lower the signal
Procedure, shortened: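 HepaRG, 48 h exposure, 8-pt half-log series from 100 uM top, 0.5% DMSO vehicle, duplicates. Readout: Fluidigm qRT-PCR of PTEN transcript; housekeeping normalization (ACTB, GAPDH, POLR2A). Gain or loss fitted relative to DMSO baseline.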

[3] = read-out: solute carrier (SLC22A1), SLC22A1 (gene 6580); experiment: LTEA_HepaRG_SLC22A1: Life Technologies and Expression Analysis (LTEA) Assay for solute carrier (SLC22A1) using HepaRG (AID 2283524); conditions: mRNA level, 48 h; actives raise or lower the signal;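 as to AC50: differentiated human HepaRG liver cells in serum-free induction medium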
Procedure, shortened: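 qRT-PCR readout (TaqMan, Fluidigm arrays) of SLC22A1 transcript, normalized to three housekeeping genes; bidirectional curve fit relative to 0.5% DMSO vehicle. Differentiated human HepaRG cells, 48 h chemical exposure, top concentration 100 uM, half-log steps, eight points.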

[4] = read-out: Pyruvate Dehydrogenase Kinase 4 (PDK4), PDK4 (gene 5166); experiment: LTEA_HepaRG_PDK4: Life Technologies and Expression Analysis (LTEA) Assay for Pyruvate Dehydrogenase Kinase 4 (PDK4) using HepaRG (AID 2283525); conditions: mRNA level, 48 h; actives raise or lower the signal
Procedure, shortened: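 HepaRG (human liver line), 48 h chemical exposure, 8-pt half-log CRC top 100 uM, 0.5% DMSO vehicle, duplicates. Readout: TaqMan qRT-PCR of PDK4 mRNA, housekeeping-normalized; gain/loss fit relative to DMSO baseline.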

[5] = read-out: NAD(P)H dehydrogenase [quinone] 1 (NQO1), NQO1 (gene 1728); experiment: LTEA_HepaRG_NQO1: Life Technologies and Expression Analysis (LTEA) Assay for NAD(P)H dehydrogenase [quinone] 1 (NQO1) using HepaRG (AID 2283526); conditions: mRNA level, 48 h; actives raise or lower the signal
Procedure, shortened: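 In this assay, gene expression is read by qRT-PCR after 48 h exposure of HepaRG cells to eight concentrations (max 100 uM, half-log) in 0.5% DMSO. Each chemical runs in duplicate, and activity is scored relative to vehicle.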

[6] = read-out: succinate dehydrogenase complex iron sulfur subunit B (SDHB), SDHB (gene 6390); experiment: LTEA_HepaRG_SDHB: Life Technologies and Expression Analysis (LTEA) Assay for succinate dehydrogenase complex iron sulfur subunit B (SDHB) using HepaRG (AID 2283528); conditions: mRNA level, 48 h; actives raise or lower the signal
Procedure, shortened: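 A human HepaRG culture in serum-free induction medium received test chemicals for 48 h over an eight-point range capped at 100 uM. SDHB expression change was quantified by qRT-PCR.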

[7] = read-out: Signal transducer and activator of transcription 3 (Homo sapiens) (UniProt P40763); experiment: LTEA_HepaRG_STAT3: Life Technologies and Expression Analysis (LTEA) Assay for Signal transducer and activator of transcription (STAT3) using HepaRG (AID 2283529); conditions: mRNA level, 48 h; actives raise or lower the signal
Procedure, shortened: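 HepaRG, 48 h exposure, 8-pt half-log series (top 100 uM), 0.5% DMSO vehicle, duplicates. Readout: STAT3 transcript by Fluidigm qRT-PCR, housekeeping-normalized; bidirectional fit vs DMSO baseline.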

[8] = read-out: solute carrier (SLCO1B1), SLCO1B1 (gene 10599); experiment: LTEA_HepaRG_SLCO1B1: Life Technologies and Expression Analysis (LTEA) Assay for solute carrier (SLCO1B1) using HepaRG (AID 2283530); conditions: mRNA level, 48 h; actives raise or lower the signal
Procedure, shortened: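 HepaRG, serum-free induction medium, 48 h dosing, 8-pt half-log from 100 uM, 0.5% DMSO vehicle, duplicates. Readout: SLCO1B1 mRNA, qRT-PCR, ACTB/GAPDH/POLR2A normalization; up or down fit vs DMSO.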

[9] = read-out: sulfotransferase 2A1 (SULT2A1), SULT2A1 (gene 6822); experiment: LTEA_HepaRG_SULT2A1: Life Technologies and Expression Analysis (LTEA) Assay for sulfotransferase 2A1 (SULT2A1) using HepaRG (AID 2283531); conditions: mRNA level, 48 h; actives raise or lower the signal
Procedure, shortened: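 Transcript levels of SULT2A1, quantified by qRT-PCR and normalized to three housekeeping genes, serve as the readout. Human HepaRG cultures receive test chemicals for 48 h at up to 100 uM in half-log steps, with 0.5% DMSO vehicle.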

[10] = read-out: Transforming Growth Factor (TGFA), TGFA (gene 7039); experiment: LTEA_HepaRG_TGFA: Life Technologies and Expression Analysis (LTEA) Assay for Transforming Growth Factor (TGFA) using HepaRG (AID 2283532); conditions: mRNA level, 48 h; actives raise or lower the signal
Procedure, shortened: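 qRT-PCR read-out of TGFA transcript, normalized to three housekeeping genes, fitted bidirectionally against 0.5% DMSO baseline. Human HepaRG cultures received chemicals for 48 h at eight half-log concentrations, top 100 uM.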

[11] = read-out: Transforming Growth Factor (TGFB1), TGFB1 (gene 7040); experiment: LTEA_HepaRG_TGFB1: Life Technologies and Expression Analysis (LTEA) Assay for Transforming Growth Factor (TGFB1) Transporter using HepaRG (AID 2283533); conditions: mRNA level, 48 h; actives raise or lower the signal
Procedure, shortened: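 HepaRG, 48 h post-plating, switched to serum-free induction medium; chemicals 100 uM top, half-log, 8 pts, 0.5% DMSO, dup; 48 h exposure; RNA → Fluidigm TaqMan qRT-PCR; norm ACTB/GAPDH/POLR2A; bidirectional fit vs DMSO.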

TIMP1, TIMP1 (gene 7076) = experiment: LTEA_HepaRG_TIMP1: Life Technologies and Expression Analysis (LTEA) Assay for TIMP1 using HepaRG (AID 2283534); conditions: mRNA level, 48 h; actives raise or lower the signal
Procedure, shortened: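 Readout is TIMP1 mRNA level measured by qRT-PCR and normalized to three housekeeping genes. Human HepaRG cells were treated for 48 h in duplicate at eight concentrations up to 100 uM (0.5% DMSO); gain or loss fitted against DMSO.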

[12] = read-out: Tumor necrosis factor receptor 1 (TNFRSF1A), TNFRSF1A (gene 7132); experiment: LTEA_HepaRG_TNFRSF1A: Life Technologies and Expression Analysis (LTEA) Assay for Tumor necrosis factor receptor 1 (TNFRSF1A) using HepaRG (AID 2283535); conditions: mRNA level, 48 h; actives raise or lower the signal
Procedure, shortened: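 Read-out is TNFRSF1A transcript level by TaqMan qRT-PCR, normalized to three housekeeping genes, scored as gain or loss of signal versus 0.5% DMSO. Human HepaRG cells received test chemicals for 48 h at up to 100 uM (half-log series).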

[13] = read-out: Cellular tumor antigen p53 (Homo sapiens) (UniProt P04637); experiment: LTEA_HepaRG_TP53: Life Technologies and Expression Analysis (LTEA) Assay for Tumor Protein P53 (TP53) using HepaRG (AID 2283537); conditions: mRNA level, 48 h; actives raise or lower the signal
Procedure, shortened: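 Gain or loss of TP53 mRNA signal is scored relative to 0.5% DMSO after 48 h chemical treatment of HepaRG liver cells, tested in duplicate at eight half-log concentrations up to 100 uM.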

[14] = read-out: UDP glucuronosyltransferase (UGT1A6), UGT1A6 (gene 54578); experiment: LTEA_HepaRG_UGT1A6: Life Technologies and Expression Analysis (LTEA) Assay for UDP glucuronosyltransferase (UGT1A6) using HepaRG (AID 2283539); conditions: mRNA level, 48 h; actives raise or lower the signal
Procedure, shortened: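 HepaRG, 48 h post-plating switch to serum-free induction medium; chemical 48 h, 100 uM top, half-log x8, duplicate, 0.5% DMSO. Phenobarbital 1mM induction control. UGT1A6 mRNA by TaqMan qRT-PCR; gain/loss fit vs DMSO.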

[15] = read-out: X-box binding protein 1 (XBP1), XBP1 (gene 7494); experiment: LTEA_HepaRG_XBP1: Life Technologies and Expression Analysis (LTEA) Assay for X-box binding protein 1 (XBP1) using HepaRG (AID 2283540); conditions: mRNA level, 48 h; actives raise or lower the signal
Procedure, shortened: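 Transcript levels of XBP1, measured by qRT-PCR and normalised to three housekeeping genes, were fitted bidirectionally relative to 0.5% DMSO controls. Human HepaRG cells received eight-point half-log dilutions from 100 uM for 48 h.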

[16] = LTEA_HepaRG_LDH_cytotoxicity: Cytotoxicity Assessment in the Life Technologies and Expression Analysis (LTEA) Assay (AID 2283563; active = hit-call score of the fitted dose curve at least 0.9, where 1 is the maximum;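 as to AC50: LDH activity released into spent culture medium as a marker of cell death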)
Procedure, shortened: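 Cells were thawed and plated for 48 h. Medium was then replaced with serum-free induction medium. Chemicals (8 half-log points, maximum 100 uM, 0.5% DMSO) were added in duplicate for 48 h, after which spent medium was assayed for LDH.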

[17] = read-out: Thyroid Hormone Responsive (THRSP), THRSP (gene 7069); experiment: LTEA_HepaRG_THRSP: Life Technologies and Expression Analysis (LTEA) Assay for Thyroid Hormone Responsive (THRSP) using HepaRG (AID 2283536); conditions: mRNA level, 48 h; actives raise or lower the signal
Procedure, shortened: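 qRT-PCR read-out (Fluidigm TaqMan), housekeeping-normalized (ACTB/GAPDH/POLR2A). HepaRG, 48 h chemical exposure, 8-pt half-log series from 100 uM in 0.5% DMSO, duplicates. Bidirectional curve fit vs 0.5% DMSO baseline.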

[18] = read-out: UDP glucuronosyltransferase (UGT1A1), UGT1A1 (gene 54658); experiment: LTEA_HepaRG_UGT1A1: Life Technologies and Expression Analysis (LTEA) Assay for UDP glucuronosyltransferase (UGT1A1) using HepaRG (AID 2283538); conditions: mRNA level, 48 h; actives raise or lower the signal
Procedure, shortened: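 mRNA induction or loss of UGT1A1, by TaqMan qRT-PCR, in duplicate HepaRG wells after 48 h exposure to half-log dilutions topping at 100 uM; DMSO (0.5%) served as baseline.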

Measured: AC50

Cellular tumor antigen p53 (Homo sapiens), sequence (P04637 whole entry, looked up): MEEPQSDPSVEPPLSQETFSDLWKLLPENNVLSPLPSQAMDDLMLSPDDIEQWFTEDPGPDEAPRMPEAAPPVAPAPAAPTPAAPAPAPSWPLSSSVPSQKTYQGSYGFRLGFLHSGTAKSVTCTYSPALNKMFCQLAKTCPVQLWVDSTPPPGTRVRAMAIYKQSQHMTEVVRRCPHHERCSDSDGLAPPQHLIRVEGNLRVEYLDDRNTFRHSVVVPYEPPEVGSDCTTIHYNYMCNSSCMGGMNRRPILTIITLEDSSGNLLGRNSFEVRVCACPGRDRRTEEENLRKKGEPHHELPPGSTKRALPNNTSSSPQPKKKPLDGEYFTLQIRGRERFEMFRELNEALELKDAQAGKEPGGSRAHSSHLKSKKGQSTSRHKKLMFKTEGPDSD
Signal transducer and activator of transcription 3 (Homo sapiens), sequence (P40763 whole entry, looked up): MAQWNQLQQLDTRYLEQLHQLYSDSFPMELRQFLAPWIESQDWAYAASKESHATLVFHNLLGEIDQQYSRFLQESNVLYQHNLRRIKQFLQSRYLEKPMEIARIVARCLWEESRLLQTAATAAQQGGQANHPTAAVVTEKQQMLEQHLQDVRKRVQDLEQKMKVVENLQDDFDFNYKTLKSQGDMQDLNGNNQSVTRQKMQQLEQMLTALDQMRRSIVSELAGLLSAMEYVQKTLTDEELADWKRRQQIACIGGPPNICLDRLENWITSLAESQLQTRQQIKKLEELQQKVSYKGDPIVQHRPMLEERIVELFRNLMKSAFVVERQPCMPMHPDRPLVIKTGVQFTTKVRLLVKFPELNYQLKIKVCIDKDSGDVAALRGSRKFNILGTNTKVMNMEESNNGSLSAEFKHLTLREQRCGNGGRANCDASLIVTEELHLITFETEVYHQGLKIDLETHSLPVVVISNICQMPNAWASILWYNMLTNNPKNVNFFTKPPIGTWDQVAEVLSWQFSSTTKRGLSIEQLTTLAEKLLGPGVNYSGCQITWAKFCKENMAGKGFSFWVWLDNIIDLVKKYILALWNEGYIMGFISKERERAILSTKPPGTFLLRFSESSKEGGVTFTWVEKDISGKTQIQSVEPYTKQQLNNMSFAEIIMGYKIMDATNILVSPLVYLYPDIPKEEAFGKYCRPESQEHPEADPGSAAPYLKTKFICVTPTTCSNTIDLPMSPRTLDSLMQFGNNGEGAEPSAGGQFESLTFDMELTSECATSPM

COc1cc(C(=O)NC2CCN(C)CC2)ccc1Nc1ncc2c(n1)N(C1CCCC1)CC(F)(F)C(=O)N2C
active: [1] 11.9 µM | [2] 12 µM | [3] 5.56 µM | [4] 22.2 µM | [6] 12.7 µM | [7] 27.3 µM | [8] 7.47 µM | [9] 11.6 µM | [11] 3.64 µM | TIMP1, TIMP1 (gene 7076) 11.9 µM | [12] 4.65 µM | [13] 8 µM | [14] 8.85 µM | [15] 10.8 µM | [16] 16.5 µM
inactive: [5] | [10]

O=C(OCCCCCCOC(=O)c1ccccc1)c1ccccc1
not listed: [17] | [18]
inactive: all other assays above

CCCCCCCCOC(=O)c1cc(O)c(O)c(O)c1
not listed: TIMP1, TIMP1 (gene 7076)
inactive: all other assays above

CN1C(=O)N(c2ccccc2Br)Cc2cnc(Nc3ccc4c(c3)OCC(CO)O4)nc21 (stereo unspecified)
active: [3] 35.2 µM | [4] 50 µM | [6] 12.2 µM | [7] 50 µM | [8] 80.9 µM | [9] 81.1 µM | TIMP1, TIMP1 (gene 7076) 11.9 µM | [12] 83.7 µM | [18] 85.6 µM | [14] 81.5 µM | [16] 67.9 µM
inactive: [1] | [2] | [5] | [10] | [13] | [15]

CCCCCCCCOc1ccc(C(=O)c2ccccc2)c(O)c1
active: [18] 20.4 µM
not listed: [11] | TIMP1, TIMP1 (gene 7076)
inactive: all other assays above

O=c1[nH]sc2ccccc12
not listed: TIMP1, TIMP1 (gene 7076)
inactive: all other assays above

CC[C@@H]1C[C@H](N(Cc2cc(C(F)(F)F)cc(C(F)(F)F)c2)C(C)=O)c2cc(C(F)(F)F)ccc2N1C(=O)OC(C)C
not listed: [17] | [18]
inactive: all other assays above
